Records with an inconclusive call do not appear. Active and inactive are the calls of the source. Rule for the calls, unless noted: active = hit-call score of the fitted dose curve at least 0.9, where 1 is the maximum; inactive = score below 0.9.
Columns and labels:
[1] = biological target: human RAR-related Orphan Receptor gamma (RORg), RORC (gene 6097) (UniProt P51449); test: ATG_RORg_TRANS: Attagene TRANS-FACTORIAL HepG2 Assay for human RAR-related Orphan Receptor gamma (RORg) (AID 2283011; active = hit-call score of the fitted dose curve at least 0.9, where 1 is the maximum)
human RAR-related Orphan Receptor gamma (RORg), RORC (gene 6097), sequence (P51449 whole entry, looked up, the tested form may be a part): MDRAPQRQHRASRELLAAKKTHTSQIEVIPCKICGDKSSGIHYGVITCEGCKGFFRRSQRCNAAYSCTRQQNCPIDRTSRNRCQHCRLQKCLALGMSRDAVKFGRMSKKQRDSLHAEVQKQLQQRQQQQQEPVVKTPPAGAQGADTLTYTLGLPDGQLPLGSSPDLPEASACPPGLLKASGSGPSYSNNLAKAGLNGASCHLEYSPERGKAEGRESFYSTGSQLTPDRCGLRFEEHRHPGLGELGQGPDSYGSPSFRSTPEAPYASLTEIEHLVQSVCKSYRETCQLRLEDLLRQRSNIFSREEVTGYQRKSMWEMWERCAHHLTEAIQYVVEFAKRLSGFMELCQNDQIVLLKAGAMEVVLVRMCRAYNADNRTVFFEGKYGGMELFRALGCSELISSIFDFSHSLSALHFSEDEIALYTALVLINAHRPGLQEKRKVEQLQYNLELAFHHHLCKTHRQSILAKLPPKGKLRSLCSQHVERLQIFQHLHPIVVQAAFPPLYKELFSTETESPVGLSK
How it was run: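 Activity is scored as increase in GAL4-UAS reporter mRNA over DMSO, detected by fluorescent RT-PCR and capillary electrophoresis in HepG2 cells transiently expressing a RORg-Gal4 chimera, 24 h after dosing.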

[2] = biological target: human Retinoid X Receptor beta (RXRb), RXRB (gene 6257) (UniProt P28702); test: ATG_RXRb_TRANS: Attagene TRANS-FACTORIAL HepG2 Assay for human Retinoid X Receptor beta (RXRb) (AID 2283013; active = hit-call score of the fitted dose curve at least 0.9, where 1 is the maximum)
human Retinoid X Receptor beta (RXRb), RXRB (gene 6257), sequence (P28702 whole entry, looked up, the tested form may be a part): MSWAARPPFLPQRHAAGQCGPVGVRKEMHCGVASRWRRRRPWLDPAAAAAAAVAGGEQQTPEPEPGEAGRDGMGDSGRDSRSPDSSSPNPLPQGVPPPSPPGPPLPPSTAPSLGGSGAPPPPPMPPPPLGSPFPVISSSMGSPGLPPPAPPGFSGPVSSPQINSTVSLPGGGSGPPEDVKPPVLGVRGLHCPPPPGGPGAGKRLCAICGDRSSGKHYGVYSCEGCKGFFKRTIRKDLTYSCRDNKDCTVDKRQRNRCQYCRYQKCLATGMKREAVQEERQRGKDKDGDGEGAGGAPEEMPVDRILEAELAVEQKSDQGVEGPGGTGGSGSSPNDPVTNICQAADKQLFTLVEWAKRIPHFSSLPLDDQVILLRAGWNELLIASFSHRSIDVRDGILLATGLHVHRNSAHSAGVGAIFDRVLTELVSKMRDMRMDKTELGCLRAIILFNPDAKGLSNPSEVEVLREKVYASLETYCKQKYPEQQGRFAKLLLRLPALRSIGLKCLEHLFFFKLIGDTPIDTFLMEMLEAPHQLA
How it was run: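 Read-out: reporter mRNA induction via RT-PCR plus capillary electrophoresis fluorescence, analysed as signal increase relative to DMSO. Cells were human HepG2, transiently transfected with GAL4-UAS reporter constructs and chimeric receptor-Gal4 fusions, dosed for 24 h.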

[3] = read-out: E-selectin (Homo sapiens) (UniProt P16581); test: BSK_3C_Eselectin: BioMAP Diversity Plus: 3C Assay for Eselectin Biomarker Activity (AID 2283015); settings: primary human endothelial cells (HUVEC); actives raise or lower the signal
How it was run: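 Human vascular endothelium from umbilical vein is exposed to test chemicals for 24 h. E-selectin levels are read by ELISA and compared with DMSO controls.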

[4] = read-out: Interleukin-1 alpha (IL1a), IL1A (gene 3552); test: BSK_BE3C_IL1a: BioMAP Diversity Plus: BE3C Assay for Interleukin-1 alpha (IL1a) Biomarker Activity (AID 2283016); settings: primary human bronchial epithelial cells; actives raise or lower the signal
How it was run: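 ELISA read-out of IL-1a from human lung bronchial epithelial primary cells, 24 h post-dose. Gain or loss of signal fitted relative to DMSO negative control.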

[5] = read-out: Monocyte Chemoattractant Protein-1 (MCP1), CCL2 (gene 6347); test: BSK_3C_MCP1: BioMAP Diversity Plus: 3C Assay for Monocyte Chemoattractant Protein-1 (MCP1) Biomarker Activity (AID 2283017); settings: primary human endothelial cells (HUVEC); actives raise or lower the signal
How it was run: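 Endothelial cells from human umbilical vein are dosed with chemical, cultured 24 h, then assayed for MCP-1 by ELISA; both increases and decreases are modelled against DMSO controls.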

[6] = read-out: Monocyte Chemoattractant Protein-1 (MCP1), CCL2 (gene 6347); test: BSK_4H_MCP1: BioMAP Diversity Plus: 4H Assay for Monocyte Chemoattractant Protein-1 (MCP1) Biomarker Activity (AID 2283018); settings: primary human endothelial cells (HUVEC); actives raise or lower the signal
How it was run: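 HUVEC primary cells, 24 h post-dose, MCP-1 by ELISA. Gain or loss of signal fitted bidirectionally vs DMSO baseline. Cytotoxicity: SRB stain (0.1% after 10% TCA fixation), read 560 nm, parallel cultures.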

[7] = read-out: Human Leukocyte Antigen - DR isotype (HLADR), HLA-DRA (gene 3122); test: BSK_3C_HLADR: BioMAP Diversity Plus: 3C Assay for Human Leukocyte Antigen - DR isotype (HLADR) Biomarker Activity (AID 2283019); settings: primary human endothelial cells (HUVEC); actives raise or lower the signal
How it was run: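 Endothelial cells from human umbilical vein are treated with test chemical; after 24 h, HLA-DR levels are measured by ELISA. Data are fitted in both directions using DMSO as the baseline.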

[8] = read-out: Interleukin-8 (IL8), CXCL8 (gene 3576); test: BSK_3C_IL8: BioMAP Diversity Plus: 3C Assay for Interleukin-8 (IL8) Biomarker Activity (AID 2283020); settings: primary human endothelial cells (HUVEC); actives raise or lower the signal
How it was run: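 HUVEC, 3C stimulation; 24 h compound exposure; IL-8 read by ELISA; gain or loss of signal fitted relative to DMSO control.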

[9] = read-out: Monokine induced gamma interferon (MIG), CXCL9 (gene 4283); test: BSK_3C_MIG: BioMAP Diversity Plus: 3C Assay for Monokine induced gamma interferon (MIG) Biomarker Activity (AID 2283021); settings: primary human endothelial cells (HUVEC); actives raise or lower the signal;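 for AC50: MIG protein level measured by immunoassay in the treated endothelial cultures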
How it was run: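 HUVEC, 3C system; 24 h chemical exposure; MIG by ELISA; bidirectional fit vs DMSO baseline.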

[10] = BSK_3C_SRB: Viability Assessment in the BioMAP Diversity Plus: 3C Assay (AID 2283023); settings: primary human endothelial cells (HUVEC);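 note: cells read 24 h after compound dosing; fitted both ways against DMSO so a hit may be signal rise or drop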
How it was run: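 Cells were dosed with chemical, cultured 24 h, fixed with 10% TCA, stained with 0.1% SRB and read at 560 nm. Human umbilical vein endothelium was used; DMSO served as negative control and baseline.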

[11] = read-out: Matrix Metallopeptidase 1 (MMP1), MMP1 (gene 4312); test: BSK_BE3C_MMP1: BioMAP Diversity Plus: BE3C Assay for Matrix Metallopeptidase 1 (MMP1) Biomarker Activity (AID 2283024); settings: primary human bronchial epithelial cells; actives raise or lower the signal
How it was run: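 ELISA read-out of MMP1 in human lung bronchial epithelial primary cultures, 24 h post-dose; bidirectional curve fit vs DMSO baseline, gain or loss of signal scored.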

[12] = BSK_3C_Vis: BioMAP Diversity Plus: 3C Assay for Morphology Visualization (AID 2283025); settings: primary human endothelial cells (HUVEC);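 note: fitted both ways so gain or loss versus DMSO counts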;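 for AC50: light microscopy image of cell morphology used as background control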
How it was run: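 HUVEC, 3C system; light microscopy of morphology at 24 h post-dose. Bidirectional fit vs DMSO baseline. Secondary readout, background-control function.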

[13] = read-out: Pselectin, SELP (gene 6403); test: BSK_4H_Pselectin: BioMAP Diversity Plus: 4H Assay for Pselectin Biomarker Activity (AID 2283026); settings: primary human endothelial cells (HUVEC); actives raise or lower the signal
How it was run: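 HUVEC, 24 h chemical exposure; P-selectin read by ELISA. Bidirectional curve fit vs DMSO baseline; gain or loss of signal scored.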

[14] = BSK_4H_SRB: Viability Assessment in the BioMAP Diversity Plus: 4H Assay (AID 2283027); settings: primary human endothelial cells (HUVEC);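 note: cells exposed to compound for 24 h before staining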
How it was run: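 Cytotoxicity readout: sulforhodamine B (0.1%) staining of total protein after 10% TCA fixation, measured at 560 nm in human umbilical vein endothelium at 24 h. DMSO set the baseline; fitting was bidirectional.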

[15] = BSK_BE3C_SRB: Viability Assessment in the BioMAP Diversity Plus: BE3C Assay (AID 2283028); settings: primary human bronchial epithelial cells;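 for AC50: fitted both ways so AC50 may mark signal gain or loss versus DMSO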
How it was run: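 Overt cytotoxicity was assessed as total protein in confluent human primary bronchial epithelial cultures 24 h after chemical addition, using 0.1% sulforhodamine B staining read at 560 nm.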

[16] = read-out: Thrombomodulin, THBD (gene 7056); test: BSK_3C_Thrombomodulin: BioMAP Diversity Plus: 3C Assay for Thrombomodulin Biomarker Activity (AID 2283029); settings: primary human endothelial cells (HUVEC); actives raise or lower the signal
How it was run: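 HUVEC, 3C conditions; compound 24 h; thrombomodulin by ELISA; bidirectional curve fit vs DMSO baseline; parallel SRB total-protein staining for cytotoxicity.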

[17] = read-out: Urokinase-type plasminogen activator receptor (uPAR), PLAUR (gene 5329); test: BSK_4H_uPAR: BioMAP Diversity Plus: 4H Assay for Urokinase-type plasminogen activator receptor (uPAR) Biomarker Activity (AID 2283030); settings: primary human endothelial cells (HUVEC); actives raise or lower the signal
How it was run: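 Chemicals are dosed onto human vascular endothelial primary cells (umbilical vein). After 24 h, uPAR is read by ELISA. Gain or loss of signal is fitted relative to DMSO.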

[18] = biological target: human Thyroid Receptor alpha (THRa1), THRA (gene 7067) (UniProt P10827); test: ATG_THRa1_TRANS: Attagene TRANS-FACTORIAL HepG2 Assay for human Thyroid Receptor alpha (THRa1) (AID 2283014; active = hit-call score of the fitted dose curve at least 0.9, where 1 is the maximum)
human Thyroid Receptor alpha (THRa1), THRA (gene 7067), sequence (P10827 whole entry, looked up, the tested form may be a part): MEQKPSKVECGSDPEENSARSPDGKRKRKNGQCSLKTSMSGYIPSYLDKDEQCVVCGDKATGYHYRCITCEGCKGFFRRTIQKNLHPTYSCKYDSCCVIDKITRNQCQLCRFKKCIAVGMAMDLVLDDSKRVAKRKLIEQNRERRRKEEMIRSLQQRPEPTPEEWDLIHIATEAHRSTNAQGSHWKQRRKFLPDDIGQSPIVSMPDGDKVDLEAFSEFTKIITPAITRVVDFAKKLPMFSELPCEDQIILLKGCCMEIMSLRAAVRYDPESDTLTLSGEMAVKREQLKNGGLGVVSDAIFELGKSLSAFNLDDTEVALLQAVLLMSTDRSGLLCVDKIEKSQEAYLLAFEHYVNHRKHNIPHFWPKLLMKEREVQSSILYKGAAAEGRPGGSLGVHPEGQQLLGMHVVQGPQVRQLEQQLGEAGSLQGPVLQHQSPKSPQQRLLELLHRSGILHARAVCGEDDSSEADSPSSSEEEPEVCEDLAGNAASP
How it was run: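 First, HepG2 cells receive multiple GAL4-UAS reporter units and the chimeric receptor. They are then dosed for 24 h, after which RNA is reverse-transcribed, amplified, labelled, HpaI-cut and sized by capillary electrophoresis; gain relative to DMSO is scored.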

[19] = biological target: Retinoic acid receptor RXR-alpha (Homo sapiens) (UniProt P19793); test: ATG_RXRa_TRANS: Attagene TRANS-FACTORIAL HepG2 Assay for human Retinoid X Receptor alpha (RXRa) (AID 2283012; active = hit-call score of the fitted dose curve at least 0.9, where 1 is the maximum)
Retinoic acid receptor RXR-alpha (Homo sapiens), sequence (P19793 whole entry, looked up, the tested form may be a part): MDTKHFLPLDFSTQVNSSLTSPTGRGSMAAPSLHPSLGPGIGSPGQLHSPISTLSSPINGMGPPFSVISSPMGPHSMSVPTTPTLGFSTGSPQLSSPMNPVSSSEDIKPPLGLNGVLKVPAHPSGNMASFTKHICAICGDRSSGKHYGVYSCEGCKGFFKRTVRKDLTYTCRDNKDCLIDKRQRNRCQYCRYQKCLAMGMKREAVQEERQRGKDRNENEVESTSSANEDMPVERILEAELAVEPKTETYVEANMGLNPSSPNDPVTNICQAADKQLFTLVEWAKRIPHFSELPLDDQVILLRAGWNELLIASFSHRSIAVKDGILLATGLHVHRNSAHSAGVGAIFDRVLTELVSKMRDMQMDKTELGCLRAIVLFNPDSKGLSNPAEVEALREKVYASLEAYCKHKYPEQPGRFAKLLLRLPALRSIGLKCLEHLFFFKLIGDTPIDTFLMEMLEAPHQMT
How it was run: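 Read-out: fluorescent reporter-transcript fragments quantified by capillary electrophoresis after RT-PCR. Transiently transfected HepG2 cells carrying GAL4-UAS reporters and NR-GAL4 chimeras were exposed to chemical for 24 h; activity scored as increase over DMSO.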

[20] = biological target: human Vitamin D Receptor (VDR), VDR (gene 7421) (UniProt P11473); test: ATG_VDR_TRANS: Attagene TRANS-FACTORIAL HepG2 Assay for human Vitamin D Receptor (VDR) (AID 2283022; active = hit-call score of the fitted dose curve at least 0.9, where 1 is the maximum)
human Vitamin D Receptor (VDR), VDR (gene 7421), sequence (P11473 whole entry, looked up, the tested form may be a part): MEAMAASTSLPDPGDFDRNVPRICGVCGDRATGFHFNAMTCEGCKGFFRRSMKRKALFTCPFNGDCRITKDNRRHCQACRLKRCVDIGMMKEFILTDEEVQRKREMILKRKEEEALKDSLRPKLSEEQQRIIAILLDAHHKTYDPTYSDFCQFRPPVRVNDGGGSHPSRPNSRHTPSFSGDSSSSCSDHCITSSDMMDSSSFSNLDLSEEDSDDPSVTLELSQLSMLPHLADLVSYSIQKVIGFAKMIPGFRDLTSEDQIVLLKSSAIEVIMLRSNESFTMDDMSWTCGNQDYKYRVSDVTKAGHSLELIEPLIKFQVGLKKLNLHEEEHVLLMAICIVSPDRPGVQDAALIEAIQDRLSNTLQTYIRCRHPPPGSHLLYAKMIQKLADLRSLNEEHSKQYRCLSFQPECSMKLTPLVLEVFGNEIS
How it was run: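 Fluorescence of labelled reporter cDNA fragments, resolved by capillary electrophoresis, gives mRNA induction after 24 h treatment of HepG2 cells carrying transfected Gal4-fusion reporter units. Activity is fitted in the positive direction with DMSO as baseline.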

Measured: AC50

E-selectin (Homo sapiens), sequence (P16581 whole entry, looked up): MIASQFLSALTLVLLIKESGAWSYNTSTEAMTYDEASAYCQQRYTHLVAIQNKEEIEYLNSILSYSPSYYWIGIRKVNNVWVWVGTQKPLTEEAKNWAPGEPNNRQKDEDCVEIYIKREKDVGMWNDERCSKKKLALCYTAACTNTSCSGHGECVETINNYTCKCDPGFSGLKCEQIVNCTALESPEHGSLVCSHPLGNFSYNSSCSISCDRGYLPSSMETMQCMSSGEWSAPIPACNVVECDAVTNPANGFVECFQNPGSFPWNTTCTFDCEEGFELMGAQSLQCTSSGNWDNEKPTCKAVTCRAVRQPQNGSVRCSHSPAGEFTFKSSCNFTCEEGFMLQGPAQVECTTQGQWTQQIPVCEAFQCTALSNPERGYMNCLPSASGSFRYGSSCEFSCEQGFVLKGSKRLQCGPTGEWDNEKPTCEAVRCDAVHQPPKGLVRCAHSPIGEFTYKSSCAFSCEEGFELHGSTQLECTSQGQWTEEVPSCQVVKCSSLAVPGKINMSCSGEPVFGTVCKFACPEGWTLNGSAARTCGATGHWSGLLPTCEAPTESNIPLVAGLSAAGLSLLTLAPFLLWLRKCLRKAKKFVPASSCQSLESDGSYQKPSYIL

O=c1n(Cl)c(=O)n(Cl)c(=O)n1Cl
active: [7] 3.97 µM
not listed: [18] | [19] | [20]
inactive: all other assays above

C=C(C)CN(CC)c1c([N+](=O)[O-])cc(C(F)(F)F)cc1[N+](=O)[O-]
active: [10] 30 µM | [12] 20 µM
not listed: [14] | [18] | [19] | [20]
inactive: all other assays above

COP(=S)(OC)SCn1nnc2ccccc2c1=O
active: [7] 30.2 µM | [13] 35.1 µM
not listed: [19] | [20]
inactive: all other assays above

CC(C)Oc1cccc(NC(=O)c2ccccc2C(F)(F)F)c1
active: [10] 11.6 µM
not listed: [14] | [19] | [20]
inactive: all other assays above

CCNC(=O)NC(=O)C(C#N)=NOC
not listed: [2] | [20]
inactive: all other assays above

CCCN(CC)CC1COC2(CCC(C(C)(C)C)CC2)O1 (centres undefined)
active: [7] 6.16 µM
not listed: [20]
inactive: all other assays above

CCN(CC)C(=O)C(C)Oc1cccc2ccccc12 (centres undefined)
active: [10] 5.16 µM | [11] 5.25 µM | [12] 9.8 µM
not listed: [14] | [18] | [19] | [20]
inactive: all other assays above

Cc1c(COC(=O)[C@@H]2[C@H](/C=C(\Cl)C(F)(F)F)C2(C)C)cccc1-c1ccccc1
active: [7] 5.44 µM | [10] 11.7 µM | [12] 0.28 µM | [13] 12.3 µM | [16] 4.98 µM
not listed: [14] | [19] | [20]
inactive: all other assays above

CCOc1cc(C(C)(C)C)ccc1C1COC(c2c(F)cccc2F)=N1 (centres undefined)
inactive: [1] | [19] | [2] | [4] | [20] | [16]
active: [3] 18.9 µM | [5] 27.6 µM | [6] 18.5 µM | [7] 29.8 µM | [8] 23.9 µM | [9] 32.1 µM | [10] 15.1 µM | [11] 10.3 µM | [12] 22 µM | [13] 22.2 µM | [15] 20 µM | [17] 33 µM

Nc1c(Cl)c(Cl)nc(C(=O)O)c1Cl
not listed: [14] | [20]
inactive: all other assays above

Clc1cccc(C(Cl)(Cl)Cl)n1
not listed: [20]
inactive: all other assays above

CCOc1nc(F)cc2nc(S(=O)(=O)Nc3c(Cl)cccc3Cl)nn12
active: [5] 33.2 µM
not listed: [19]
inactive: all other assays above

O=C(Nc1ccccc1-c1ccc(Cl)cc1)c1cccnc1Cl
active: [12] 39 µM
not listed: [14] | [19] | [20]
inactive: all other assays above
